Sampled rows, rich in hits. Any-hit rate of the full collection: about 4.5%.
Jurkat NFkB inh: lowers PMA/ionomycin-induced NF-kB signal in Jurkat cells. inhibition, % at 4 µM. 330,000 compounds, 0.53% hits. PMA/ionomycin-induced NF-kB luciferase reporter, luminescence. AID 435003; in the data active = inhibition above about 50%
Mdm2 MdmX PPI: human Mdm2/MdmX binding inhibition | 330,000 compounds, 3% hits | inhibition, % at 8 µM | SaOS-2 split-luciferase Mdm2/MdmX complementation, luminescence | O15151+Q00987;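 active = inhibition of at least 50% at 8 µM in the primary screen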
Target sequence (O15151 whole entry, looked up): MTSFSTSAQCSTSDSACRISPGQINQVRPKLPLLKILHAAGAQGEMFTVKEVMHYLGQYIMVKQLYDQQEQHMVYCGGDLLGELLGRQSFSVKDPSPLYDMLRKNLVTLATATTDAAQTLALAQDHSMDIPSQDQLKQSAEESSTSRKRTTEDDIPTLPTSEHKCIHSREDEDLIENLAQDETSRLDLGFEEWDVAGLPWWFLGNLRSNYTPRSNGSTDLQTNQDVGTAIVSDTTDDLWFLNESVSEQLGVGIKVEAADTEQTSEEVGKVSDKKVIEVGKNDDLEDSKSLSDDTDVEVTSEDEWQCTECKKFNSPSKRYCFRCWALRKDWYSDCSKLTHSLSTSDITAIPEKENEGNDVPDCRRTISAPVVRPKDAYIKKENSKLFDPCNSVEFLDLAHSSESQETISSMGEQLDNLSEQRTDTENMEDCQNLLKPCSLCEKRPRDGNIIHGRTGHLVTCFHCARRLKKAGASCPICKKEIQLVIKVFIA
Target sequence (Q00987 whole entry, looked up): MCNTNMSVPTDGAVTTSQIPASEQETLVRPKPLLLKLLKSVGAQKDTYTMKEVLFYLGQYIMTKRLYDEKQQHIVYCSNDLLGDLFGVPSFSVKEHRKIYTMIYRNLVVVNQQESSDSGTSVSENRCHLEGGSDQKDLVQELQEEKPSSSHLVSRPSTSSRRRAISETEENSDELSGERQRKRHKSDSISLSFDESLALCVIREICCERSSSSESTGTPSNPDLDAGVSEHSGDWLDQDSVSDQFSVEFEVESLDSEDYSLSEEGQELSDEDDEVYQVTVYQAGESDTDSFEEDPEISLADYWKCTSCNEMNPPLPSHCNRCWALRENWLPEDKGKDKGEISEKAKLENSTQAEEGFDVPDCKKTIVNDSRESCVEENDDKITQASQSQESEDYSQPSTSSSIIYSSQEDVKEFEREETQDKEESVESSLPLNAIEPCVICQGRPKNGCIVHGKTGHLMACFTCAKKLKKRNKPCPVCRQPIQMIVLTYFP
CSC inhib: blocks cancer stem cells; cancer stem cell-like cells viability, luminescence; inhibition, % at 7.5 µM; 300,000 compounds, 1.1% hits; in the data active = inhibition above about 75%; tested in HMLE shEcad cells
Beta apoptosis: blocks beta cell apoptosis; INS-1E cytokine-induced death, ATP luminescence, 48 h; percent of positive-control rescue, neutral wells zero; protection from apoptosis, % (test concentration not listed); 300,000 compounds, 0.8% hits;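 active = Every replicate reaches about 75%, or at least half do and their mean reaches it too, limit read from the data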;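 note: 0% = cytokine-treated negative control wells and 100% = positive control rescue; higher means more ATP so stronger rescue from cytokine killing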
Gli-Sufu antag: blocks Gli-Sufu signaling in a luciferase reporter; Sufu-KO-LIGHT fibroblasts, Gli luciferase reporter luminescence; inhibition, % at 5 µM; 340,000 compounds, 0.74% hits; AID 588413;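 active = inhibition above about 55%, limit read from the data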;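 note: 0% = DMSO-treated cells and 100% = wells with medium but no cells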
697 NFkB inh: lowers PMA/ionomycin-induced NF-kB signal in 697 B cells; 697 B-cell NF-kB luciferase reporter, 16 h; inhibition, % at 4 µM; 330,000 compounds, 0.33% hits; AID 435022; in the data active = inhibition above about 35%
Mdm2 MdmX conf: confirmation of human Mdm2/MdmX interaction inhibitors; inhibition, % at 8 µM; shares compounds with Mdm2 MdmX PPI; 10,000 compounds, 55% hits; Mdm2-MdmX binding, luminescent assay; AID 489028; in the data active = inhibition above about 40%
Full FLuc ctr: inhibits full-length luciferase, flagging false Mdm2/MdmX hits; inhibition, % at 8 µM; 6,200 compounds, 77% hits; SaOS-2 full-length luciferase counterscreen, luminescence; AID 504607; shares compounds with Mdm2 MdmX PPI;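 active = mean inhibition at 8 µM reaching about 37%, which flags the compound as non-specific, limit read from the data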;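 note: p53-null SaOS-2 cells with luciferase driven by a doxycycline-inducible promoter; compound on cells about two nights before reading with doxycycline added after day one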
Starred values were filed as active, the others as inactive.

Screening Cc1cccc(C)c1OCC(=O)Nc1cccc(-c2nnc(-c3ccccc3)o2)c1 returned Jurkat NFkB inh 8, Mdm2 MdmX PPI 61*, Beta apoptosis 0, Gli-Sufu antag 9, 697 NFkB inh -77 and Mdm2 MdmX conf 20.
For COc1ccc(C2=Nn3c(nnc3-c3cccnc3)SC2)cc1 the results were Gli-Sufu antag 0.
Screening COCCn1c(=N)c(C(=O)NCCc2ccccc2)cc2c(=O)n3cccc(C)c3nc21 returned Jurkat NFkB inh -14, Mdm2 MdmX PPI 9, CSC inhib 7, Beta apoptosis -9, Gli-Sufu antag -3 and 697 NFkB inh -58.
Screening Cc1nc(-c2cccnc2)sc1C(=O)N/N=C/c1ccccc1Cl returned Jurkat NFkB inh -10, Mdm2 MdmX PPI 70*, CSC inhib 4, Beta apoptosis 10, Gli-Sufu antag 18, 697 NFkB inh -64 and Mdm2 MdmX conf 18.
For COc1cccc2sc(Nc3nc(-c4cc5ccccc5oc4=O)cs3)nc12 the results were CSC inhib 50, Beta apoptosis 4 and Gli-Sufu antag 1.
COc1ccc(C(CNC(=O)c2cccc(S(=O)(=O)N3CCCCC3)c2)N2CCCC2)cc1 (stereo not drawn) was read as Jurkat NFkB inh -13, Mdm2 MdmX PPI -5, CSC inhib -10, Beta apoptosis -8, Gli-Sufu antag 37 and 697 NFkB inh 2.
CN(c1cccc(NC(=O)CN(c2ccc(C34CC5CC(CC(C5)C3)C4)cc2)S(C)(=O)=O)c1)S(C)(=O)=O was read as Jurkat NFkB inh 7, Mdm2 MdmX PPI 76*, CSC inhib 48, Beta apoptosis 51, Gli-Sufu antag 6, 697 NFkB inh -32, Mdm2 MdmX conf 54* and Full FLuc ctr 78*.
Screening COc1ccc(NC(=O)CNC(=O)c2sc3ccccc3c2Cl)c(OC)c1 returned Jurkat NFkB inh -5, Mdm2 MdmX PPI 77*, Beta apoptosis -2, Gli-Sufu antag 4, 697 NFkB inh 7 and Mdm2 MdmX conf 8.
For Oc1[nH]c2c(Cl)cc(Cl)cc2c1N=NC(=S)NCC1CCCO1 (stereo not drawn) the results were Jurkat NFkB inh 12, Mdm2 MdmX PPI 98*, Beta apoptosis 52, Gli-Sufu antag 37, 697 NFkB inh -6, Mdm2 MdmX conf 45* and Full FLuc ctr 50*.
`Cc1c(C(=O)N/N=C/c2ccccc2)[nH]c2ccc(Cl)cc12` gave Jurkat NFkB inh 38, Mdm2 MdmX PPI 57*, CSC inhib 50, Beta apoptosis 4, Gli-Sufu antag -22, 697 NFkB inh -58, Mdm2 MdmX conf 51* and Full FLuc ctr 59*.
COc1ccc(-n2cccc2/C=C2/NC(=O)N(c3cccc(Cl)c3)C2=O)cc1 was read as Jurkat NFkB inh -83, Mdm2 MdmX PPI 19, CSC inhib 14, Beta apoptosis -1, Gli-Sufu antag -7 and 697 NFkB inh -87.
O=[N+]([O-])c1ccc(O)c(/C=N/Nc2ncnc3c2cnn3-c2ccccc2)c1 was read as Jurkat NFkB inh 21, Mdm2 MdmX PPI 91*, CSC inhib 104*, Beta apoptosis 16, Gli-Sufu antag 58*, 697 NFkB inh 5, Mdm2 MdmX conf 91* and Full FLuc ctr 21.
`C/C(=N\NC(=O)c1cc(C)oc1C)c1ccc(C)c([N+](=O)[O-])c1` gave Jurkat NFkB inh 2, Mdm2 MdmX PPI 96*, Beta apoptosis -5, Gli-Sufu antag -1, 697 NFkB inh 13 and Mdm2 MdmX conf -13.
`CC(=O)c1ccc(NC(=O)Cn2c3ccccc3c3nc(=O)cc(C)n32)cc1` gave Jurkat NFkB inh -6, Mdm2 MdmX PPI 6, CSC inhib -23, Beta apoptosis 5, Gli-Sufu antag 4 and 697 NFkB inh 21.
CC(=O)c1ccc(NC(=O)CCOc2cc(C)ccc2C)cc1 was read as Jurkat NFkB inh -26, Mdm2 MdmX PPI -1, CSC inhib 14, Beta apoptosis -2, Gli-Sufu antag -23 and 697 NFkB inh -34.
Screening Cc1c(Nc2cc(N3CCOCC3)c3nonc3c2[N+](=O)[O-])c(=O)n(-c2ccccc2)n1C returned CSC inhib 13.
C=C(CC1([C@@H](NP(=O)(c2ccccc2)c2ccccc2)[C@H]2C[C@@H]2CCCC)CC1)c1ccccc1 was read as Jurkat NFkB inh 0, Mdm2 MdmX PPI 59*, CSC inhib 123*, Beta apoptosis 38, Gli-Sufu antag 27, 697 NFkB inh 16 and Mdm2 MdmX conf 23.
COc1cccc([C@@H]2Oc3ccc(Br)cc3C(=O)[C@H]2OC(=O)NC2CCCC2)c1 was read as Jurkat NFkB inh 10, Mdm2 MdmX PPI 5, CSC inhib 21, Beta apoptosis -8, Gli-Sufu antag -2 and 697 NFkB inh -11.
`CCOC(=O)c1[nH]c2ccc(OC)cc2c1NC(=S)N1CCN(c2ccccc2OC)CC1` gave Jurkat NFkB inh 24, Mdm2 MdmX PPI 52*, CSC inhib 1, Beta apoptosis 12, Gli-Sufu antag 2, 697 NFkB inh 5, Mdm2 MdmX conf 46* and Full FLuc ctr 69*.
For Clc1ccc2nc(C3CCN(Cc4nnnn4C4CCCCC4)CC3)[nH]c2c1 the results were Jurkat NFkB inh 9, Mdm2 MdmX PPI 23, CSC inhib 4, Beta apoptosis -6, Gli-Sufu antag 18 and 697 NFkB inh 6.
Screening COC(=O)C1CC(C(=O)OC)C2C(C(=O)OC)CC(C(=O)OC)C12 (stereo not drawn) returned Gli-Sufu antag 3.
`CCN(CC)c1ncnc2ccc(Br)cc12` gave Jurkat NFkB inh -6, Mdm2 MdmX PPI 58*, CSC inhib -12, Beta apoptosis -4, Gli-Sufu antag 3, 697 NFkB inh -8, Mdm2 MdmX conf 52* and Full FLuc ctr 38*.
Screening Nc1nonc1-n1nnc(C(=O)N/N=C/c2ccc(F)cc2)c1-c1ccc2c(c1)OCO2 returned Jurkat NFkB inh -2, Mdm2 MdmX PPI 59*, CSC inhib 6, Beta apoptosis 0, Gli-Sufu antag -11, 697 NFkB inh 18 and Mdm2 MdmX conf -9.
For CC(=O)Nc1nc(-c2ccc3c(c2)CCN3C(=O)C2CC2)c(C)s1 the results were Jurkat NFkB inh -19, Mdm2 MdmX PPI 95*, Beta apoptosis 9, Gli-Sufu antag -20, 697 NFkB inh -27, Mdm2 MdmX conf 93* and Full FLuc ctr 51*.
